# Rows were chosen to be rich in hits. Some 11% of all compounds tested hit in one or more screens of this group.
# BAZ2B block = inhibitors of human BAZ2B bromodomain | Potency, µM (series often up to 114 µM), for the others: top-dose activity change, negative = inhibition, actives largely listed as inhibitors | AlphaScreen BAZ2B-H3K14Ac peptide displacement | AID 504333 | 360,000 compounds, 4.4% hits; also: potency is read from the fitted curve at half-maximal effect; % is scaled to controls: 0 for no effect and ±100 for the full control effect; nearly all actives have a fitted effect of over 60% in size
#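 BAZ2B (50 nM) with biotin-H3(5-23)K14Ac peptide (50 nM) in PBS pH 7.4, 0.01% Tween-20, preformed 30 min, then compound 30 min at room temperature; top concentration 110uM. AlphaScreen streptavidin donor/nickel chelate acceptor beads (10 ug/mL final), 20 min dark, signal read.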
# HP1b binding inh = inhibitors of HP1-beta chromodomain binding to methylated histone tails; AID 540317; Potency, µM (top dose mostly 114 µM), for the others: top-dose activity change, negative = inhibition, actives largely listed as inhibitors; AlphaScreen HP1-beta / biotin-H3K9me3 peptide binding; 390,000 compounds, 0.56% hits; P83916; also: potency is read from the fitted curve at half-maximal effect; nearly all actives have a fitted effect of over 70% in size
#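 AlphaScreen: HP1-beta (50 nM) preformed 30 min with biotin-H3(1-18)K9me3 peptide (50 nM) in PBS pH 7.4, 0.01% Tween-20. Compound added for 30 min at RT, then streptavidin donor/nickel chelate acceptor beads (10 ug/mL) for 30 min.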
# JMJD2A Tudor inh = inhibitors of human JMJD2A Tudor domain. AID 504339. O75164. Potency, µM (titrated, usually from 114 µM), for the others: at the highest dose activity change, negative = inhibition, most hits filed as inhibitors. 390,000 compounds, 4.4% hits. AlphaScreen JMJD2A-Tudor / H3K4me3 peptide binding; also: potency is read from the fitted curve at half-maximal effect; % is scaled to controls: 0 for no effect and ±100 for the full control effect; nearly all actives have a fitted effect of over 50% in size
# G9a block = G9a (human) methyltransferase inhibition; G9a H3K9 monomethylation, AlphaScreen, 2 h; AID 504332; Q96KQ7; 350,000 compounds, 8.8% hits; Potency, µM (doses to about 102 µM), for inactives: at the highest dose activity, negative = inhibition, usual class: inhibitors; also: potency is read from the fitted curve at half-maximal effect; % is scaled to controls: 0 for no effect and ±100 for the full control effect; nearly all actives have a fitted effect of over 75% in size
#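 Enzyme 20 nM + cpd, 15 min RT; add b-H3K9 pep 500 nM / SAM 20 uM; 2 h RT; anti-H3K9me1 Ab 0.5 ug/mL + SA donor / anti-rabbit acceptor beads 20 ug/mL each, 10 min; AlphaScreen read.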
# PI5P4Ka inh = PI5P4K alpha (human) kinase inhibition; P48426; PI5P4Kalpha enzyme, ADP-Glo luminescence, 60 min; stronger effect = lower value; max response, %; 330,000 compounds, 1.2% hits; active = max response of -50% or lower; inconclusive = between -30% and -50%; inactive = -30% or higher; also: value at the top dose of about 77 µM; % is scaled to controls: 0 for no effect and ±100 for the full control effect
#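 Single end-point luminescence (ADP-Glo) quantified ADP from PI5P4Kalpha turnover; ATP 5 microM final, 1 h at RT, 0.1% CHAPS and 0.28 mM EGTA in HEPES pH 7.4.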
# L3MBTL1 block = inhibitors of human L3MBTL1 | Q9Y468 | AlphaScreen L3MBTL1–H3K9me1 peptide binding | Potency, µM (top dose mostly 57.1 µM), inactives show at the top dose activity, negative = inhibition, hits mostly inhibitors | 230,000 compounds, 0.66% hits | AID 485360; also: potency is read from the fitted curve at half-maximal effect; % is scaled to controls: 0 for no effect and ±100 for the full control effect; nearly all actives have a fitted effect of over 60% in size
#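 AlphaScreen proximity signal between nickel-chelate acceptor and streptavidin donor beads (final 10 ug/mL) reports binding of 50 nM L3MBTL1 to 75 nM biotin-H3 K9me1 peptide; complex incubated with compounds 30 min at room temperature; cefsulodin titration as control.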
# Starred values were filed as active, the others as inactive; ? = inconclusive; . = no result given; ! = repeats disagree; [ ] = dose if it differs, or a comment. Unless noted, calls follow the shape of the dose curve; as a rule, active = well fitted inhibition curve with a large enough effect; inconclusive = small, poorly fitted or top-dose-only effect; inactive = no such curve, though single readings can be large or run the other way.
SMILES,BAZ2B block,HP1b binding inh,JMJD2A Tudor inh,G9a block,PI5P4Ka inh,L3MBTL1 block
Cc1cccc(C)c1NC(=O)C1C2C=CC(C2)C1C(=O)NCc1ccccn1 (stereo not given),79µM*,9%,-17%,?,.,.
COc1ccc(CC(=O)NC2CC(=O)N(c3cccc(F)c3)C2)cc1 (stereo not given),2%,17%,-12%,6%[59 µM],.,.
Cc1ccc(C(=O)c2cn(Cc3ccccc3C)c3nc(C)ccc3c2=O)cc1,-3%,29%,-14%,-28%[59 µM],.,.
COc1ccccc1/C=C/C=N/n1c(-c2ccccn2)n[nH]c1=S,14µM*,8%,8.9µM*,1.6µM*,-9,?
COc1ccc(N2CCN(S(=O)(=O)c3cccs3)CC2)cc1,-35%,-9%,-34%,25µM*,.,-4%
COc1cccc(CNC(=O)CCc2cn(Cc3ccccc3Cl)c3ccccc23)c1,-16%,27%,-7%,-45%[59 µM],.,.
CCc1ccc(C(=O)c2cn(CC(=O)Nc3ccc4c(c3)OCO4)c3ccc(CC)cc3c2=O)cc1,79µM*,47%,-19%,?,.,.
c1ccc(C2=NNC(=NCc3ccc4c(c3)OCO4)SC2)cc1,-37%,6%,-27%,40µM*,-7,-8%
CCCCNc1c(-c2ccc(OC)c(SC3CCCCC3)c2)nc2cc(C)ccn12,?,-15%,56µM*,14%[2.33 µM],0,14%
CC1=NN(c2ccc(S(=O)(=O)O)cc2Cl)C(=O)C1,-2%,-1%,?,.,1,-4%
CC1=NN(c2ccc(C)cc2C)C(=O)C1C(c1ccccc1)C1C(=O)N(c2ccc(C)cc2C)N=C1C (stereo not given),56µM*,-1%,?,?,1,-12%
CN(C)c1ncc2nc(CCc3ccccc3)c(=O)n(C[C@H]3CCCO3)c2n1,.,.,.,7%[12.7 µM],.,.
COc1ccc(C2C=C3CNS(=O)(=O)C3CC2OC(=O)c2ccc(C(F)(F)F)cc2)cc1 (stereo not given),.,24%,-28%,.,.,.
O=C(c1cccc(F)c1)N1CCN(Cc2ccco2)CC1,50µM*,-14%,7.9µM*,32µM*,4,1%
CCC1CN(C(=O)N2CCC(C(=O)NCc3cc(OC)ccc3OC)CC2)c2ccccc2O1 (stereo not given),-30%,28%,-18%,-27%[59 µM],.,.
CCCCCCCCCCCC1=C(O)C(=O)C=C(O)C1=O,.,?,28µM*,.,-62*,.
O=c1[nH]c(S)nc2sc3c(c12)CCCC3,?,0%,25µM*,1µM*,?,-8%
S=C1NC(c2ccccc2)N2C(=S)NC(c3ccccc3)N12 (stereo not given),79µM*,32µM*,13µM*,?,-81*,.
O=C(Cn1nc(Cc2cccnc2)c2ccccc2c1=O)Nc1cccc(C(F)(F)F)c1,-20%,20%,-25%,?,.,.
Cc1ccc(C(=O)N2CCCCCC2)cc1S(=O)(=O)Nc1ccccc1,-2%,14%,-28%,.,-8,.
O=C1c2c(O)cccc2C(C2OC(CO)[C@@H](O)[C@H](O)[C@H]2O)c2cc(CO)cc(O)c21 (stereo not given in full),-38%,22%,-24%,?,-11,-6%
COc1ccc(CN2CCCCCC2)cc1Br,?,?,3.5µM*,32µM*,2,1%
c1ccc2c(-c3nnc(SCc4cn5ccccc5n4)o3)c[nH]c2c1,-11%,21%,-20%,8.9µM*,-12,.
CC(C)c1noc(-c2ccccc2OCC(=O)Nc2cccc([N+](=O)[O-])c2)n1,-13%,8%,-18%,-34%[59 µM],.,.
CCN(Cc1ccccc1)C(c1cc2cc(C)ccc2[nH]c1=O)c1nnnn1CCOC (stereo not given),.,21%,?,?,-6,1%
SMILES,BAZ2B block,HP1b binding inh,JMJD2A Tudor inh,G9a block,PI5P4Ka inh,L3MBTL1 block
CC(=O)Nc1ccc(C(=O)Nc2ccc(S(=O)(=O)N3CCOCC3)cc2)cc1,6%,28%,3%,.,2,2%
Cc1cc(Br)ccc1OCCn1ccnc1,50µM*,22µM*,4.5µM*,32µM*,0,-7%
O=C(O)/C=C/C(=O)NNC(=O)c1ccc(Br)cc1,-2%,32%,-7%,25µM*,-17,12%
Cc1cc2c(cc1S(=O)(=O)N1CCC(C)CC1)OCC(=O)N2,?,-13%,-30%,?,.,.
CCn1c(COc2ccccc2)nnc1SCC(=O)c1cccc([N+](=O)[O-])c1,-34%,-5%,?,40µM*,.,-3%
O=C(CCN1CCc2ccccc21)c1ccc2c(c1)OCCO2,50µM*,-43%,?,?,?,-1%
CC(C)(C)OC(=O)N1CCN(C(=O)c2[nH]cnc2C(=O)NCC(=O)OCc2ccccc2)CC1,-1%,27%,-19%,71µM*,1,-1%
CN1CCCC1CCNc1ncnc2ccc(-c3ccc4c(c3)OCO4)cc12 (stereo not given),.,.,-28%,.,.,.
N#C/C(=C\c1cccs1)C(=O)NCc1ccccc1,3%,11%,40µM*,23%[59 µM],-25,7%
CCCCn1c(=O)c2ccccc2n2c(=S)[nH]nc12,?,-19%,3.5µM*,1.3µM*,-18,.
Oc1ccc(/C=N/N=C(c2ccccc2)c2ccccc2)c(O)c1O,25µM*,45µM*,56µM*,1.4µM*,?,3.5µM*
CCOC(=O)c1c(C)c(-c2ccccc2)n(CC(=O)NCc2ccccc2)c1C,-16%,28%,-11%,9%[59 µM],.,.
COc1ccc(N/C=C2/Sc3ccccc3NC2=O)cc1,-20%,12%,-27%,?,-55*,0%
COCCn1c(=S)[nH]c2cc(C(=O)N3CCc4ccccc4C3)ccc2c1=O,-17%,4%,32µM*,-10%[59 µM],-14,.
Cc1cccc(C2(c3cccc(C)c3)CC2C(=O)NCC2CCCO2)c1 (stereo not given),0%,13%,79µM*,17%,-4,-5%
O=C(O)[C@@H]1CCCN1S(=O)(=O)c1cccc(S(=O)(=O)N2CCC[C@H]2C(=O)O)c1,-6%,54%,-10%,?,5,3%
Cc1ccc(C(=O)N/N=C/c2ccc(-c3ccccc3[N+](=O)[O-])o2)cn1,-2%,2%,-15%,-26%[59 µM],-14,19%
Cc1nc2cccnc2n1C1CCN(C(=O)Nc2ccc(Cl)cc2)CC1,-3%,59%,1%,8%[12.7 µM],.,.
O=C1C2=C(Nc3ccccc3SC2c2ccco2)c2ccccc21 (stereo not given),35µM*,22µM*,35µM*,?,?,.
Cc1ccc(S(=O)(=O)NCC(=O)OCC(=O)c2ccc(Br)s2)cc1,3%,20%,-22%,-51%[59 µM],-52*,.
O=C(Cn1c(=O)n(CCCS(=O)(=O)C2CCCCC2)c(=O)c2ccccc21)Nc1ccc(F)c(Cl)c1,3%,33%,0%,2%[59 µM],.,.

# Screening data deposited in PubChem BioAssay by National Center for Advancing Translational Sciences (NCATS).
